{"source": "PubChem BioAssay AID435019", "about": "(Southern Research Specialized Biocontainment Screening …, 2010)", "note": "Among all 2,300 compounds or so, about 1,200 (52%) were called active. How the calls were made is not given here. So high a share suggests a set chosen from earlier hits. The list shows a part of the results. Entries with a potency or affinity are not part of this list."}
{"test": "mammalian cell cytotoxicity, dose response, cytotoxicity control for M. tuberculosis inhibitor project (AID 435019);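 further: lower values mean fewer viable cells so more cytotoxicity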", "details": "cytotoxicity counter-screen; series mostly up to 40 µM"}
{"smiles": "COc1ccc(C(=O)OCC(=O)c2ccc(Br)s2)c(OC)c1", "outcome": "inactive"}
{"smiles": "CCOC(=O)C1CCCc2c1[nH]c1c(C(N)=O)cccc21", "note": "(stereo not given)", "outcome": "inactive"}
{"smiles": "O=C(OCc1ccccc1F)c1cnc(Cl)c(Cl)c1", "outcome": "inactive"}
{"smiles": "O=C(OCc1ccc([N+](=O)[O-])cc1)c1cc2ccccc2oc1=O", "outcome": "inactive"}
{"smiles": "COc1ccccc1C1=NOC(COC(=O)c2ccc([N+](=O)[O-])cc2)C1", "note": "(stereo not given)", "outcome": "inactive"}
{"smiles": "CCCCS/C(N)=N/N=C/c1cc(C)ccc1O", "outcome": "inactive"}
{"smiles": "Nc1ccc(Oc2ccc(F)cc2)nc1", "outcome": "inactive"}
{"smiles": "CCOC(=O)c1cc(-c2cccc([N+](=O)[O-])c2)on1", "outcome": "inactive"}
{"smiles": "CNC(=S)Nc1ccc(N2CCN(c3ccc(C(F)(F)F)cn3)CC2)nc1", "outcome": "inactive"}
{"smiles": "CCCCCCC#Cc1ccc2c(c1)COc1c3ccccc3nn1-2", "outcome": "inactive"}
{"smiles": "COc1cc(N)c(Cl)cc1C(=O)N[C@H]1CCN(CCCOc2ccc(F)cc2)C[C@H]1OC", "outcome": "inactive"}
{"smiles": "O=C(NC1CCCCCC1)c1ccccc1-c1ccccc1", "outcome": "inactive"}
{"smiles": "N#CC(C(=O)Nc1ccccc1)=C1Nc2ccccc2N1", "outcome": "inactive"}
{"smiles": "Cc1ccccc1C(=O)Nc1ccccc1C(=O)NCC(C)C", "outcome": "inactive"}
{"smiles": "CSc1nc2nc3c(c(=O)n2[nH]1)CCCC3", "outcome": "inactive"}
{"smiles": "c1ccc(CCNc2ncnc3c2cnn3-c2ccccc2)cc1", "outcome": "inactive"}
{"smiles": "CCSc1ncc(/C=N/Nc2ccccc2)n1C", "outcome": "inactive"}
{"smiles": "CN1/C(=C\\C(=O)C[n+]2ccc(C(=O)c3ccccc3)cc2)C(C)(C)c2ccccc21", "outcome": "inactive"}
{"smiles": "CCCN(CC1CC1)C(=O)COC(=O)c1ccc2c(c1)C(=O)N(c1ccc(OCC)cc1)C2=O", "outcome": "inactive"}
{"smiles": "CCOC(=O)c1ccc2c(c1)C(=O)N(C1CCCCC1)C2=O", "outcome": "inactive"}
{"smiles": "CN(C)C=Nc1ccc2nn(-c3ccccc3)nc2c1", "outcome": "inactive"}
{"smiles": "COC(=O)CSc1[nH]c2ccc(Br)cc2c1[N+](=O)[O-]", "outcome": "inactive"}
{"smiles": "CCOC(=O)c1csc(-c2snnc2C)n1", "outcome": "inactive"}
{"smiles": "O=C(COC(=O)C1CC2CCCC(C1)C2=O)NNC(=O)c1ccccc1F", "note": "(stereo not given)", "outcome": "inactive"}
{"smiles": "Cn1nnc(NC(=S)NC(=O)c2ccc(-c3ccc(Br)cc3)o2)n1", "outcome": "inactive"}
{"smiles": "NC(=S)NNc1ccc(Cl)c(Cl)c1", "outcome": "inactive"}
{"smiles": "Nc1ccc(C(=O)OCCCc2nc3cc4ccccc4cc3[nH]2)cc1", "outcome": "inactive"}
{"smiles": "CS(=O)(=O)c1ncc(Cl)c(C(=O)Nc2ccc(OC(F)F)cc2)n1", "outcome": "inactive"}
{"smiles": "COCCOC(=O)c1ccc(NC(=O)COc2ccc([N+](=O)[O-])cc2)cc1", "outcome": "inactive"}
{"smiles": "CC1CCN(C(=O)C2CCN(c3nnc(-n4cccc4)s3)CC2)CC1", "outcome": "inactive"}
{"smiles": "COCc1nnc(NC(=O)C2CC(=O)N(c3ccc(C)c(Cl)c3)C2)s1", "note": "(stereo not given)", "outcome": "inactive"}
{"smiles": "COc1ccc2c(c1)[C@@H]1[C@H](CO2)[C@H](c2ccccc2)[C@]2(C)C(=O)Nc3ccc(C)cc3C(=O)N12", "outcome": "inactive"}
{"smiles": "CCC(=O)c1coc2ccc(O)cc12", "outcome": "inactive"}
{"smiles": "CCCCc1ccc(NC=C2C(=O)OC3(CCCCC3)OC2=O)cc1", "outcome": "inactive"}
{"smiles": "Cc1ccc(C(=O)N/C(=C/c2ccco2)C(=O)OCN2C(=O)c3ccccc3C2=O)cc1", "outcome": "inactive"}
{"smiles": "C#CCOC(=O)/C(=C/C=C/c1ccccc1)NC(=O)c1ccccc1", "outcome": "inactive"}
{"smiles": "O=C(OCn1nnc2ccccc2c1=O)C1CCCCC1", "outcome": "inactive"}
{"smiles": "CN1[C@@H]2CC[C@H]1CC(OC(=O)[C@H](CO)c1ccccc1)C2", "note": "(stereo not given in full)", "outcome": "inactive"}
{"smiles": "CC(=O)c1cccc(NC(=S)NC2CCCCCCC2)c1", "outcome": "inactive"}
{"smiles": "Cc1[nH]nc2nc3c(c(OC(=O)c4ccccc4)c12)c(=O)n(C)c(=O)n3C", "outcome": "inactive"}
{"smiles": "Cc1cc(/C=C(/C#N)c2cccc(F)c2)c(C)n1-c1cccnc1", "outcome": "inactive"}
{"smiles": "N#Cc1cccc(NC(=O)N2CCC(c3nc4c(nnn4Cc4cccc(Cl)c4)c(=O)[nH]3)CC2)c1", "outcome": "inactive"}
{"smiles": "CCOC(=O)c1ccc(Oc2nc(NC(C)(C)C)nc(N(C)C)n2)cc1", "outcome": "inactive"}
{"smiles": "CN(C)S(=O)(=O)c1cccc(NC(=O)CCc2nc3sc4c(c3c(=O)[nH]2)CCCC4)c1", "outcome": "inactive"}
{"smiles": "Cc1cc(OCc2nc3ccccc3s2)ccc1N", "outcome": "inactive"}
{"smiles": "CCCC(=O)OCCNc1cc(SCCC(=O)OC)c2nonc2c1[N+](=O)[O-]", "outcome": "inactive"}
{"smiles": "CCOC(=O)c1nn(-c2ccc(C)c(C)c2)cc1O", "outcome": "inactive"}
{"smiles": "CCn1cc(Br)c(C(=O)Nc2ccc(C(=O)OC(C)C)cc2)n1", "outcome": "inactive"}
{"smiles": "C=CC[N@@+]12CC[C@]34c5ccccc5N5/C=C6\\C7N(/C=C(\\C53)[C@@H](C[C@@H]41)/C(=C/CO)C2)c1ccccc1[C@@]71CC[N@@+]2(CC=C)C/C(=C\\CO)[C@@H]6C[C@@H]12", "note": "(stereo not given in full)", "outcome": "inactive"}
{"smiles": "Cc1cccc(C(=O)OCC(=O)N2CCc3ccccc3C2)c1O", "outcome": "inactive"}
{"smiles": "CC(C)c1ccc2[nH]c(O)c(N=NC(=O)c3ccc(CSc4nncn4C)cc3)c2c1", "outcome": "inactive"}
{"smiles": "COC(=O)N/N=C/c1c[n+]([O-])c2ccccc2[n+]1[O-]", "outcome": "inactive"}
{"smiles": "N[C@@H](CCl)C(=O)O", "outcome": "inactive"}
{"smiles": "O=C(CSc1nc2ccccc2c(=O)[nH]1)NCc1ccc(Cl)cc1", "outcome": "inactive"}
{"smiles": "Cc1ccc(NC(=O)C2=C(O)CCn3c2nc2ccccc23)cc1", "outcome": "inactive"}
{"smiles": "CC(C)NC(=O)c1onc(CSc2ccc(F)c(F)c2)c1C(=O)O", "outcome": "inactive"}
{"smiles": "CCN(Cc1ccncc1)Cc1nc(-c2ccc(C(=O)OC)cc2)no1", "outcome": "inactive"}
{"smiles": "Cc1ccc(-c2noc(-c3cc4ccccc4oc3=O)n2)cc1", "outcome": "inactive"}
{"smiles": "COc1ccc(-c2oc3cccnc3c2/C=C/c2ccc(OC)c(OC)c2)cc1", "outcome": "inactive"}
{"smiles": "O=C(NCC1CC1)c1cc([N+](=O)[O-])cc([N+](=O)[O-])c1", "outcome": "inactive"}
{"smiles": "CCOc1cc(C=O)cc(N=Nc2cccc([N+](=O)[O-])c2)c1O", "outcome": "inactive"}
{"smiles": "N/C(=N\\OC(=O)CCC1CCCC1)c1cccc([N+](=O)[O-])c1", "outcome": "inactive"}
{"smiles": "CCOC(=O)c1ccc(N=Cc2c(O)c3ccccc3oc2=O)cc1", "outcome": "inactive"}
{"smiles": "CCOC(=O)/C(=N\\Nc1ccc(Br)cc1)N1CC(C)OC(C)C1", "note": "(stereo not given)", "outcome": "inactive"}
{"smiles": "CC(OC(=O)CCN=C1NS(=O)(=O)c2ccccc21)C(=O)Nc1ccc(F)c(F)c1F", "note": "(stereo not given)", "outcome": "inactive"}
{"smiles": "CC(C)(C)c1ccc(OCCC(=O)OCC(=O)NC(=O)NC2CCCC2)cc1", "outcome": "inactive"}
{"smiles": "Nc1cnccc1C(=O)O", "outcome": "inactive"}
{"smiles": "O=C1CC(Nc2ccc3ccccc3c2)C(=O)N1Cc1ccccc1", "note": "(stereo not given)", "outcome": "inactive"}
{"smiles": "Cc1c(C(=O)Oc2cccc3ccccc23)cnn1-c1ccccc1", "outcome": "inactive"}
{"smiles": "CC(=NCc1ccc2c(c1)OCO2)C1=C(O)c2ccccc2C1=O", "outcome": "inactive"}
